High-throughput results: PubChem BioAssay, National Center for Advancing Translational Sciences (NCATS)
The sample as a whole holds a higher share of hits than the screen did.
Pf Dd2 growth – blocks in vitro growth of P. falciparum Dd2 | P. falciparum Dd2 growth, SYBR Green, 72 h | Potency, µM (top dose mostly 28.9 µM), most hits filed as inhibitors | hit rate 4.3% among 120,000 | AID 1347417; active = well fitted inhibition curve with a large enough effect; note: nearly all actives have a fitted effect of over 65% in size
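Readout: SYBR Green fluorescence, 485 nm excitation, 535 nm emission, after ~16 h lysis at 37C. Before that, Dd2-infected red cells (2.5% hematocrit) grew 72 h with compound, 29 uM top final concentration.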
Numbers stand for hits; [ ] = remark or other dose.

For O=C(NC1CC1)c1ccccc1OC1CN(Cc2ccc(F)cc2F)C1 the results were Pf Dd2 growth inactive.
COC[C@@H]1CN(c2ncccn2)C[C@H]1C(=O)N(C)Cc1cn(C)nc1C was read as Pf Dd2 growth inactive.
COc1ccc(C(=O)N2CCC(Cc3nncn3Cc3ccccc3)C2)cc1 (centres undefined) was read as Pf Dd2 growth inactive.
Screening CCn1ccc(C(=O)N2CC(c3nnc(-c4ccc(C)cc4)o3)C3(CCOCC3)C2)n1 (centres undefined) returned Pf Dd2 growth inactive.
`Cc1ccc(N(CC(=O)N[C@H]2CC[C@H]2N)S(C)(=O)=O)cc1` gave Pf Dd2 growth inactive.
`COC(=O)[C@H]1CN(C(=O)c2ccc(N(C)C)cc2)CCN1S(C)(=O)=O` gave Pf Dd2 growth inactive.
For O=C1NC2(CCN(Cc3ccc(F)cc3)CC2)COc2ccccc21 the results were Pf Dd2 growth 3.2µM.
`CCOc1ccccc1N1CC(c2nc3ccccc3n2CCCOc2ccccc2OC)CC1=O` (centres undefined) gave Pf Dd2 growth inactive.
For COCCn1c(Cn2ccc3ccccc32)nnc1C1CC(N)C1 (centres undefined) the results were Pf Dd2 growth inactive.
CCc1sc(Nc2cccc(C)c2)nc1-c1cc2cccc(OC)c2oc1=O was read as Pf Dd2 growth inactive.
`COc1ccccc1C(=O)N1CCCC2(CNc3ccccc3[S+](=O)([O-])N2)C1` (centres undefined) gave Pf Dd2 growth inactive.
Screening Cc1ccc(C)c(NC(=O)CN2C(=O)C3(SCC(=O)N3c3ccc(C)c(C)c3)c3ccccc32)c1 (centres undefined) returned Pf Dd2 growth 11µM.
`O=C1NC(=NC2CCCC2)C2(CCN(Cc3ccc(F)cc3)C2)N1c1cc(F)cc(F)c1` (centres undefined) gave Pf Dd2 growth 2µM.
Screening CC(=O)N1CCC(N2CCOC[C@H]2c2ncc(-c3cccnc3)[nH]2)CC1 returned Pf Dd2 growth inactive.
CN1CCCCCCN(C(=O)c2ccoc2)[C@H]2CCC[C@H]2C1=O was read as Pf Dd2 growth inactive.
C#CCNC(=O)C1CCc2nnc(-c3ccc(Cl)nc3)n21 (centres undefined) was read as Pf Dd2 growth inactive.
OC1(CN2CCN(Cc3cccc(Cl)c3)CC2)CCCNC1 (centres undefined) was read as Pf Dd2 growth inactive.
For Cc1ccc(NC(=O)C(=O)NCC(c2cccnc2)N2CCN(Cc3ccccc3)CC2)cc1C (centres undefined) the results were Pf Dd2 growth 5.6µM.
For O=C(CN1CCCCCC1)N1CC(Oc2ccccc2-c2nc(C3CC3)no2)C1 the results were Pf Dd2 growth 11µM.
For Cn1ncc2c(C(=O)N3CCOCC3)cc(-c3ccc(Cl)nc3)nc21 the results were Pf Dd2 growth inactive.
For O=C(CN1CC2CC(C1)[C@H]1CCCC(=O)N1C2)N1CCc2ccccc21 (some centres undefined) the results were Pf Dd2 growth inactive.
`O=C(NC1CCCCC1)O[C@@H]1CO[C@H]2[C@@H]1OC[C@@H]2NC(=O)c1ccccc1` gave Pf Dd2 growth inactive.
`CC(C)CC1=NS(=O)(=O)c2cc(NC(=O)C3CC3)ccc2N1c1ccccc1` gave Pf Dd2 growth 2µM.
`Cc1cccc(NC(=O)Cn2ccn3nc(-c4ccc(F)cc4)c(CO)c3c2=O)c1` gave Pf Dd2 growth inactive.
Screening COc1ccc2nc(CO[C@H]3CN(Cc4ccc(S(C)(=O)=O)cc4)C[C@H]3F)[nH]c2c1 returned Pf Dd2 growth inactive.
For CCn1ccc(C(=O)NCCc2noc(-c3ccncc3)n2)n1 the results were Pf Dd2 growth inactive.
`Cc1ccc(CSC2=Nc3ccccc3C3=NC(CC(=O)NCc4cccs4)C(=O)N23)cc1` (centres undefined) gave Pf Dd2 growth 3.16µM.
Screening CC1=C[C@@H](CNS(=O)(=O)c2ccccc2)[C@H](C(C)C)C[C@H]1CC(=O)NCCN(C)C returned Pf Dd2 growth inactive.
For COC(=O)c1c(NC(C)=O)c2cc(NC(C)CC(C)(C)O)cnc2n1CCC(C)C (centres undefined) the results were Pf Dd2 growth inactive.
COCCN1C(=O)CS(=O)C12CCN(S(=O)(=O)c1c(C)noc1C)CC2 (centres undefined) was read as Pf Dd2 growth inactive.
Screening COCCN1CCCN(C(=O)C2CCC2)c2ccccc21 returned Pf Dd2 growth inactive.
Cc1ccc2c(c1)c(Cn1cnc(-c3ccccc3)c1-c1cnc[nH]1)nn2C was read as Pf Dd2 growth inactive.
Screening COc1cccc(CNC(=O)C2Cn3cccc3C(=O)N2)c1OC (centres undefined) returned Pf Dd2 growth inactive.
Screening Cc1ccccc1Nc1cc2c(nc1-c1ccccc1)nc(C(=O)NCCN(C)C)n2C returned Pf Dd2 growth 7.94µM.
CCCn1nc(C)cc1CN(C)C(=O)[C@@H]1CN(C(C)=O)C[C@H]1c1nc(C)no1 was read as Pf Dd2 growth inactive.
Screening Cn1cc(CNC(=O)C[C@@H]2C[C@H]3O[C@H](CNCc4ccccc4OC(F)(F)F)[C@@H](O)[C@H]3O2)cn1 returned Pf Dd2 growth inactive.
For N#Cc1ccc(C(=O)NC2CCCN(c3cc(-c4ccc(Cl)cc4)[nH]n3)C2)cc1 (centres undefined) the results were Pf Dd2 growth inactive.
O=C(COc1ccccc1)NC[C@H]1O[C@H](Cc2cc(CN3CCNCC3)on2)CC[C@@H]1O was read as Pf Dd2 growth inactive.
For CSc1ccccc1OCc1cc(C(=O)NCCN2CCCCC2CO)no1 (centres undefined) the results were Pf Dd2 growth 11.2µM.
Screening Cc1ccccc1C(=O)Nc1ccc([C@H]2OCC(=O)N(Cc3ccncc3)[C@@H]2CO)cc1 returned Pf Dd2 growth inactive.
`CCc1ncc(-c2ccccc2)[nH]1` gave Pf Dd2 growth inactive.
COc1ccc(C2Cn3cnc(-c4nc(-c5ccc(OC(C)C)cc5)no4)c3CO2)cc1 (centres undefined) was read as Pf Dd2 growth 11.2µM.
For COc1ccc(N(CC(=O)NCc2ccc(F)cc2)S(=O)(=O)c2c(C)n[nH]c2C)cc1 the results were Pf Dd2 growth inactive.
Cc1cccc(CN2CCCC3(CCN(C(=O)c4ccc(=O)[nH]c4)C3)C2=O)c1 (centres undefined) was read as Pf Dd2 growth inactive.
Screening CC(C)c1noc(C2CCCN(C(=O)CCCc3ccccc3)CCC(=O)NCC2)n1 (centres undefined) returned Pf Dd2 growth inactive.
For O=C(C[C@@H]1CCNC[C@@H]1Cc1cc(CSc2ccccc2)on1)NCc1cccnc1 the results were Pf Dd2 growth inactive.
O=C(NCc1cccc(Cl)c1)c1cc2c(s1)CCN(C(=O)c1ccccc1)C2 was read as Pf Dd2 growth 10µM.
`CN(C)c1ccc(-c2nnc([C@H]3CCN(C(=O)CCC(=O)O)C3)o2)cc1` gave Pf Dd2 growth inactive.
`Fc1ccc(-c2nc(Nc3cccc(C(F)(F)F)c3)nc3c2COc2ccccc2-3)cc1` gave Pf Dd2 growth 10µM.
Screening Cc1ccc(-c2cc3c(=O)n(CCNC(=O)c4ccc(C)s4)ccn3n2)c(C)c1 returned Pf Dd2 growth inactive.
Screening Cc1nc(-c2ccc(F)cc2)n(CC(=O)Nc2ccc(C(C)C)cc2)c(=O)c1CCO returned Pf Dd2 growth 7.1µM.
For CCOCCNc1ncnc2c1CN(C1CCC1)C(=O)CN2C the results were Pf Dd2 growth inactive.
Screening CCn1ncc(N2CCCC(CC(=O)NCc3ccccc3OC)C2)cc1=O (centres undefined) returned Pf Dd2 growth inactive.
O=C1NC2(CCN(Cc3ccncc3)C2)Oc2ccccc21 (centres undefined) was read as Pf Dd2 growth inactive.
Screening COc1ccc(-c2noc([C@@H](C)NC(=O)c3cc(C)n(C)n3)c2C(=O)O)cc1 returned Pf Dd2 growth inactive.
Screening COc1ccc(OC2CN(Cc3ccsc3)C2)cc1 returned Pf Dd2 growth inactive.
